Test results: PubChem BioAssay
“And” between values parts separate entries of the source, which are not always exact repeats. Equal entries are not always repeated. The source made the active and inactive calls.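 Rule for the calls, unless noted: active = inhibition at or above 50% relative to wild type and mutant plate controls; inactive = inhibition below 50%.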

Key:
[1] = inhibitors of TNFa-induced NFkB p65 translocation, primary screen, imaging, HUVEC, MLSMR starter and 10KST1 sets (AID 438;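 active = inhibition above 20% together with a positive visual image hit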;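 note: compound added about 3h40 before a 20 min TNFalpha stimulation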;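 for inhibition: signal is the nuclear over cytoplasmic p65 intensity ratio per well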); conditions: HUVEC TNFa-induced p65 nuclear translocation; cell count: measured here: nuclei count (cytotoxicity indicator), at 2.08 µM; inhibition: at 2 µM, stronger effect = higher value, 0% TNFa-plus-vehicle, 100% no-TNFa wells
[2] = reduction of polyQ htt aggregates in cells – imaging, exon1htt(103Q)mCFP cells, high-content imaging, primary screen (AID 483;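 active = visual image review flags a hit and inhibition of aggregation exceeds 20%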;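 note: compound exposure lasted 3 days before fixation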;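 for nuclei count: percent of the per-plate median nuclei count of sample wells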); conditions: exon1htt(103Q)mCFP cell line, aggregate imaging, at 2 µM; inhibition of aggregation: stronger effect = higher value; nuclei count: measured here: cell count, toxicity
[3] = endothelial E-selectin expression blockers – imaging, HUVEC, immunofluorescence, MLSMR starter and 10KST1 sets, primary screen (AID 487;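 active = visually confirmed hit in the image check and inhibition above 20%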;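 for inhibition: signal is fraction of cell area covered by stained E-selectin grains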;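 for nuclei count: 100% = median nuclei count of all wells on the same plate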); conditions: HUVEC TNFalpha-induced E-selectin immunofluorescence imaging, at 2 µM; inhibition: stronger effect = higher value; nuclei count: measured here: cell number, toxicity
[4] = Primary imaging screen for DUSP6 inhibitors that restore phospho-Erk in transfected HeLa cells, chemical complementation (AID 609;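 active = compounds giving at least 50% inhibition in the cell-based MKP-3 phosphatase rescue imaging test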;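 for inhibition: phospho-Erk level distribution per well compared with pooled transfected vehicle control wells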); conditions: HeLa MKP-3 transfected, phospho-Erk imaging KS statistic, at 10 µM, cells stimulated with TPA for 15 min
[5] = target: Dual specificity protein phosphatase 6 (Homo sapiens) (UniProt Q16828); experiment: as above; conditions: HeLa MKP-3 transfected, phospho-Erk imaging KS statistic; at 10 µM; stronger effect = higher value; cells stimulated with TPA for 15 min
[6] = target: Voltage-gated potassium channel subunit beta-2 (Rattus norvegicus) (UniProt P62483); experiment: inhibitors of rat Kvbeta2 reductase activity – biochemical, NADPH fluorescence, primary screen (AID 622;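 active = fluorescence slope higher than the sample average by over 3 SD, cut at about -0.22 in these data, passing the limit was not always enough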;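 note: slope of raw intensity against log time taken from 70 to 1610 s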); conditions: recombinant KvBeta, 4-cyanobenzaldehyde reduction, at 10 µM, stronger effect = higher value
[7] = target: Voltage-gated potassium channel subunit beta-2 (Rattus norvegicus) (UniProt P62483); experiment: enhancers of rat Kvbeta2 NADPH turnover – biochemical, NADPH fluorescence, primary screen (AID 623;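 active = NADPH fluorescence slope more negative than the mean of all samples by about 3 SD, 99.7% confidence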;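 note: fluorescence intensity change per second fitted from 20 to 320 s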); conditions: Recombinant KvBeta, NADPH fluorescence decrease slope, 10 min; at 10 µM; stronger effect = lower value
[8] = target: Alpha-2C adrenergic receptor (Homo sapiens) (UniProt P18825); experiment: compounds altering alpha2C-coupled GIRK flux – cell-based, HEK293 alpha2C/GIRK1/2, thallium flux, primary screen (AID 624;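 active = fluorescence slope after compound addition differing from the mean of all screened samples at 99.7% confidence, in either direction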;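 note: slope of fluorescence ratio to pre-addition baseline per second over 15 to 24 s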); conditions: thallium flux BTC fluorescence, at 10 µM, actives lie on both sides
[9] = inhibitors of larval lipid processing in zebrafish, primary screen, whole organism, PED6 fluorescence, gall bladder and intestine (AID 686;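 active = a full or partial loss of lipid-probe fluorescence in the fish gall bladder, intestine or both, judged by eye; inactive = no fluorescence loss, or compound toxic to the fish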;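 note: larvae 5 to 7 days old with five fish per well; signal comes from phospholipase A2 cleavage of quenched PED6 carried via bile; overnight exposure to compound and PED6 before scoring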); conditions: Zebrafish larvae PED6 lipid processing, fluorescence scoring; screened at 20 µM (by protocol)
[10] = loss of swimming-algae plug formation – whole organism, Chlamydomonas reinhardtii, WT vs cilia-less mutant, absorbance, 96-well, primary screen (AID 463189); conditions: Chlamydomonas reinhardtii gravitaxis, OD600 absorbance, 2 days; at 10 µM; stronger effect = higher value;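 note: 0% = wild type cc124 cells in DMSO and 100% = ciliumless bld1 mutant cells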
[11] = blockers of RIG-like receptor reporter activation – cell-based, Sendai virus stimulus, luciferase, 10K MLSCN set, TLR/RLR signaling modifier project, primary screen (AID 602276;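 active = inhibition at or above 50% at 10 µM; inactive = inhibition below 50%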;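 note: firefly luciferase from ISG56 promoter only with Renilla not read in this screen; 0% = Sendai virus plus DMSO and 100% = medium plus DMSO without virus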); conditions: HEK293 RL24 IRF3 luciferase reporter, at 10 µM, stronger effect = higher value
[12] = TLR3 IRF3 reporter activation blockers – cell-based, poly I:C stimulus, luciferase, 10K MLSCN set, primary screen (AID 602277;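 active = inhibition of the reporter signal at or above 50%; inactive = inhibition below 50%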); conditions: HEK293-TLR3 RL24 IRF3 luciferase reporter, at 10 µM, stronger effect = higher value
[13] = measured here: cell density z-score
[14] = measured here: nuclear c-Myc green intensity z-score
[15] = measured here: nuclear pErk red intensity z-score, stronger effect = higher value

Chain of Voltage-gated potassium channel subunit beta-2 (Rattus norvegicus) (P62483 whole entry, looked up): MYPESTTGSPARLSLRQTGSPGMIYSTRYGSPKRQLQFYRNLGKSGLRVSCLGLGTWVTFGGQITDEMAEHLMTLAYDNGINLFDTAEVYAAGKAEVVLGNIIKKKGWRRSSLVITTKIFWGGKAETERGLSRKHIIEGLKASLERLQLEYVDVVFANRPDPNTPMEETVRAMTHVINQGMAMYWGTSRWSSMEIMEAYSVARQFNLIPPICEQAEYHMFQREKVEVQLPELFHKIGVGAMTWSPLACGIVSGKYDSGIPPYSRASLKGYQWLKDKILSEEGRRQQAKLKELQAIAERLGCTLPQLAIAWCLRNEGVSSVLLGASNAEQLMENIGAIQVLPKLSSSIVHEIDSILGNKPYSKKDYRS
Chain of Dual specificity protein phosphatase 6 (Homo sapiens) (Q16828 whole entry, looked up): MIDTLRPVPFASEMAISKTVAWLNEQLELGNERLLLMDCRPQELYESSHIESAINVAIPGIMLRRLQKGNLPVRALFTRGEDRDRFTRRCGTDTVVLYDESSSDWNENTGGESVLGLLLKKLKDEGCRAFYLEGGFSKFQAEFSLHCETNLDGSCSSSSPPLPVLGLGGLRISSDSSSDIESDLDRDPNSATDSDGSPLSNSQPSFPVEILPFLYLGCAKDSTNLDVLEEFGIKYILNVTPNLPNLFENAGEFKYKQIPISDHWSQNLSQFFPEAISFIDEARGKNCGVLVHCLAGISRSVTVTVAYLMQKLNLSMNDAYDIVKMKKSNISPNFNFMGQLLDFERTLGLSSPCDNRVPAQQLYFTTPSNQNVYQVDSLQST
Chain of Alpha-2C adrenergic receptor (Homo sapiens) (P18825 whole entry, looked up): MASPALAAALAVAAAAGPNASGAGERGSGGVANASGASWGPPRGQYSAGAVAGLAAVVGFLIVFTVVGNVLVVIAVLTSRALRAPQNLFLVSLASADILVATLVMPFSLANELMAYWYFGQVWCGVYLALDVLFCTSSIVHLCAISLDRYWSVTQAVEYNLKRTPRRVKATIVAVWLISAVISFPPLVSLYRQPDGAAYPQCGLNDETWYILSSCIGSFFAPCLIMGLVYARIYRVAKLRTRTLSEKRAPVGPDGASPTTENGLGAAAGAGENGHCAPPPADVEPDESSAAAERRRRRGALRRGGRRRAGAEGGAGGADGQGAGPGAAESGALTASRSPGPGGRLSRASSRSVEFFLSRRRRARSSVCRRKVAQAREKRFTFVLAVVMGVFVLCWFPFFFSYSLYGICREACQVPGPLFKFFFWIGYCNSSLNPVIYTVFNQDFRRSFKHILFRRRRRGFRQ

Structure (SMILES)	cell count [1]	inhibition [1]	inhibition of aggregation [2]	nuclei count [2]	inhibition [3]	nuclei count [3]	z-score [4, 13]	z-score [4, 14]	z-score [4, 15]	inhibition [5]	fluorescence slope [6]	NADPH fluorescence slope [7]	slope [8]	outcome [9]	inhibition [10]	inhibition [11]	inhibition [12]
C[C@]12CCC(=O)C=C1CC[C@@H]1[C@@H]2[C@@H](O)C[C@@]2(C)[C@H]1CC[C@]2(O)C(=O)COC(=O)CCC(=O)O	638 and 636	1.3% (inactive) and -6.2% (inactive)	-14.6% (inactive) and 5.9% (inactive)	81.4% and 75.3%	-73.5% (inactive) and -140% (inactive)	113% and 141%	-0.295 and 0.975	-0.899 and -0.385	-0.0646 and -0.0458	7.39% (inactive) and 11.3% (inactive)	-0.492 (inactive) and -0.463 (inactive)	-9e-05 (inactive) and -1.6e-05 (inactive)	0.00441 (inactive) and 0.00453 (inactive)	inactive	1.85% (inactive) and -7.48% (inactive) and -3.81% (inactive)	5.11% (inactive) and 1.12% (inactive)	30.2% (inactive) and 30.8% (inactive)
O=C(O)c1ccccc1S	650	-5% (inactive)	6.8% (inactive)	96.1%	-76.8% (inactive)	126%	1.28	1.34	-0.494	21.2% (inactive)	-0.435 (inactive)	-8.2e-05 (inactive)	0.00404 (inactive)	inactive	-11% (inactive)	6.85% (inactive)	19% (inactive)
CC(=O)O[C@]1(C(C)=O)CC[C@H]2[C@@H]3C[C@H](C)C4=CC(=O)CC[C@]4(C)[C@H]3CC[C@@]21C	605	2.3% (inactive)	0.3% (inactive)	94.8%	-47.8% (inactive)	119%	1.33	-0.458	0.835	12.4% (inactive)	-0.521 (inactive)	-6e-06 (inactive)	0.00379 (inactive)	inactive	-2.6% (inactive)	8.39% (inactive)	46.7% (inactive)
COc1ccc(CCN(C)CCCC(C#N)(c2cc(OC)c(OC)c(OC)c2)C(C)C)cc1OC (stereo not given)	602	1.1% (inactive)	6% (inactive)	88.6%	-34.1% (inactive)	114%	2.13	0.829	-0.736	30.1% (inactive)	-0.466 (inactive)	-1e-05 (inactive)	0.00502 (inactive)	inactive	4.56% (inactive) and -3.63% (inactive)	3.72% (inactive)	17% (inactive)
C[C@H](CCC(=O)O)[C@H]1CC[C@H]2[C@@H]3C(=O)C[C@@H]4CC(=O)CC[C@]4(C)[C@H]3CC(=O)[C@]12C	606	-9.6% (inactive)	5.8% (inactive)	102%	-37.7% (inactive)	138%	-0.246	-0.125	-0.32	3.45% (inactive)	-0.45 (inactive)	5.4e-06 (inactive)	0.00499 (inactive)	inactive	9.63% (inactive)	14.6% (inactive)	33.2% (inactive)
CSc1ccccc1NC(=O)c1c(Br)cnn1C	559	-4.3% (inactive)	33.5% (active)	58.2%	26.1% (inactive)	130%	-0.962	-0.8	0.479	-2.47% (inactive)	-0.453 (inactive)	-5.8e-06 (inactive)	0.00569 (inactive)	inactive	4.29% (inactive)	5.4% (inactive)	4.72% (inactive)
O=C(O)c1ccc(COc2c(F)c(F)c(F)c(F)c2F)o1	492	-12.2% (inactive)	-42.8% (inactive)	99.6%	-83.7% (inactive)	129%	0.991	-1.28	-0.83	-3.5% (inactive)	-0.433 (inactive)	-0.000148 (inactive)	0.00486 (inactive)	inactive	-7.74% (inactive)	-5.03% (inactive)	-6.07% (inactive)
C=CCn1cnc2c(c1=O)c1nc3ccccc3nc1n2-c1ccc(C)cc1	548	-5.7% (inactive)	-8.4% (inactive)	100%	-70.3% (inactive)	132%	-0.575	-1.45	1.52	-2.07% (inactive)	-0.354 (inactive)	-6.7e-05 (inactive)	0.00438 (inactive)	inactive	15.4% (inactive)	15.3% (inactive)	10% (inactive)
CN(C1CCS(=O)(=O)C1)S(=O)(=O)c1cccc2nsnc12 (stereo not given)	506	-15.3% (inactive)	-7.5% (inactive)	117%	-64.1% (inactive)	135%	0.217	0.807	-0.289	-16.8% (inactive)	-0.513 (inactive)	-6.5e-05 (inactive)	0.00498 (inactive)	inactive	19.4% (inactive)	15.8% (inactive)	14.5% (inactive)
COCCCN1C(=O)C(O)=C(C(=O)c2ccco2)C1c1ccc(Br)cc1 (stereo not given)	417	-4.6% (inactive)	-13.4% (inactive)	107%	-25.5% (inactive)	117%	-1.16	0.864	0.315	-4.7% (inactive)	-0.457 (inactive)	7.2e-06 (inactive)	0.00512 (inactive)	inactive	6.25% (inactive)	23.9% (inactive)	22.2% (inactive)
CC(=O)O[C@]1(C(C)=O)CC[C@H]2[C@@H]3C=C(C)C4=CC(=O)CC[C@]4(C)[C@H]3CC[C@@]21C	697	-4.5% (inactive)	-13.2% (inactive)	103%	-91% (inactive)	125%	0.989	-0.815	-0.896	7.39% (inactive)	-0.492 (inactive)	-2e-05 (inactive)	0.00287 (inactive)	inactive	1.32% (inactive)	15.7% (inactive)	41% (inactive)
C=CCOc1nc2c(c(=O)n(C)c(=O)n2C)n1Cc1c(Cl)cccc1Cl	556	-2.9% (inactive)	-47.7% (inactive)	115%	14% (inactive)	113%	-0.686	2.36	-0.556	-4.7% (inactive)	-0.502 (inactive)	-0.000118 (inactive)	0.00485 (inactive)	inactive	-9.21% (inactive)	11.4% (inactive)	16% (inactive)
N#Cc1c(N)n(CCOC(=O)c2cccc(Br)c2)c2nc3ccccc3nc12	592	0.6% (inactive)	-46.7% (inactive)	75.5%	-20.6% (inactive)	108%	1.33	-2.21	-0.755	-1.12% (inactive)	-0.434 (inactive)	-0.000171 (inactive)	0.00581 (inactive)	inactive	15.2% (inactive)	16.3% (inactive)	30.6% (inactive)
COc1ccccc1-n1c(=O)c2c3c(sc2n2c(SC(C)C)nnc12)CCC3	643	-11.3% (inactive)	31.3% (active)	93.7%	-68% (inactive)	145%	1.45	-1.07	1.13	-11% (inactive)	-0.248 (inactive)	1.3e-05 (inactive)	0.005 (inactive)	inactive	34.4% (inactive)	0.779% (inactive)	20.4% (inactive)
CCC(C(=O)OCCN(CC)CC)c1ccccc1 (stereo not given)	572	-11.1% (inactive)	-9.9% (inactive)	104%	-56.9% (inactive)	130%	1.14	1.04	0.111	19.2% (inactive)	-0.459 (inactive)	-3.7e-05 (inactive)	0.00422 (inactive)	inactive	21.8% (inactive)	8.3% (inactive)	34.3% (inactive)
C[C@]12CC[C@@H]3c4ccc(O)cc4CC[C@H]3[C@@H]1CC[C@@H]2OC(=O)CCC(=O)O	543	4.6% (inactive)	-1.9% (inactive)	91.7%	-5.8% (inactive)	111%	-0.479	-0.845	2.04	5.79% (inactive)	-0.519 (inactive)	-3.4e-05 (inactive)	0.0043 (inactive)	inactive	-7.26% (inactive)	15.4% (inactive)	24% (inactive)
O=C(O)/C=C/c1ccc(O)c(O)c1	613	4% (inactive)	8.3% (inactive)	103%	-48.2% (inactive)	116%	-0.618	-0.142	-0.455	10.2% (inactive)	-0.453 (inactive)	-6.6e-05 (inactive)	0.00437 (inactive)	inactive	-2.7% (inactive) and 27.7% (inactive)	8.79% (inactive)	43.2% (inactive)
Nc1nc(N)c2nc(-c3ccccc3)c(N)nc2n1	640	-0.8% (inactive)	-9.9% (inactive)	107%	-64.7% (inactive)	133%	-0.982	-0.143	2.15	-11.9% (inactive)	-0.0137 (active)	-1.2e-05 (inactive)	0.00479 (inactive)	inactive	4.85% (inactive) and -8.55% (inactive)	12.2% (inactive)	34.5% (inactive)
CCCCOc1ccc(OCCCN2CCOCC2)cc1	589	6% (inactive)	7.5% (inactive)	94.3%	-52.4% (inactive)	117%	-0.745	-1.16	3.07	1.38% (inactive)	-0.49 (inactive)	-5.2e-05 (inactive)	0.00401 (inactive)	inactive	159% (active)	-7.75% (inactive)	-40.7% (inactive)
Cc1cc(C)n(-c2nnc(C)n2/N=C/c2ccccc2F)n1	592	-10% (inactive)	-14.2% (inactive)	107%	-75.7% (inactive)	153%	0.554	1.09	-0.737	9.82% (inactive)	-0.53 (inactive)	-4.2e-05 (inactive)	0.00446 (inactive)	inactive	5.75% (inactive)	13.6% (inactive)	22% (inactive)
